This note sets out measurements from PubChem BioAssay (NCI).

The structures appear in SMILES notation. About 79,000 compounds went through this panel and 15% of them were active in at least one assay; those are over-represented in the sample as a whole. Unmarked numbers belong to inactive results. Activity calls are given as the source filed them. No stated cut-off is given here; in the data, active means growth inhibition above about 70%; inactive means the rest.

Assay [1] can be described thus: NCI Yeast Anticancer Drug Screen. Data for the rad50 strain (AID 155).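 Further: 0% = growth of vehicle-only cultures of the same strain.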 Particulars: S. cerevisiae rad50 strain growth inhibition; at 50.0 µM; stronger effect = higher value. The method in brief:
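Growth of the mutant yeast was measured after compound exposure and referenced to vehicle-treated cultures.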

A short description of assay [2]: NCI Yeast Anticancer Drug Screen. Data for the mec2-1 strain (AID 157). To be noted: S. cerevisiae mec2-1 strain, at 50.0 µM, stronger effect = higher value. The method in brief: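 Each compound was tested on mec2-1 yeast, a strain altered in DNA damage repair or cell cycle control. Growth inhibition is reported relative to vehicle.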
Assay [3] is described as follows: NCI Yeast Anticancer Drug Screen. Data for the sgs1 mgt1 strain (AID 161).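 Further: 0% = growth of cultures given vehicle only.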 Particulars: S. cerevisiae sgs1 mgt1 strain, at 50.0 µM, stronger effect = higher value. The procedure, abridged: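 Read-out: growth inhibition vs vehicle controls. Cells: mutant yeast strain deficient in DNA damage repair.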
Assay [4] in a line: NCI Yeast Anticancer Drug Screen. Data for the cln2 rad14 strain (AID 165).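 Further: 0% = growth equal to vehicle treated cultures.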 Particulars: S. cerevisiae cln2 rad14 strain, at 50.0 µM, stronger effect = higher value. The method in brief:
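Test compounds were added to cln2 rad14 yeast cultures; inhibition of growth was then determined by comparison with vehicle treatment.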

Assay [5] can be described thus: NCI Yeast Anticancer Drug Screen. Data for the bub3 strain (AID 167). To be noted: S. cerevisiae bub3 mutant strain, at 50.0 µM, stronger effect = higher value. The method in brief: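 Whole-cell yeast assay. The mutant strain was incubated with compounds, and growth inhibition was determined by comparison with vehicle-treated cells.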
The nature of assay [6]: NCI Yeast Anticancer Drug Screen. Data for the mlh1 rad18 strain (AID 175). Particulars: S. cerevisiae mlh1 rad18 strain growth inhibition; at 50.0 µM; stronger effect = higher value. The method in brief: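 Inhibition values reflect reduced growth of mutant yeast versus vehicle-treated controls following compound exposure; the mutations affect DNA damage repair.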

As to `Cc1cccc2c(CC(N)C(=O)O)c[nH]c12` (stereo unspecified), the growth inhibition in assay [1] was 3.25%; in assay [2] it was -19.9%; in assay [3], -18.9%; in assay [4], -23.4%; in assay [5], -16.6%; in assay [6], -3.35%.

For `C=CCNC(=S)Nc1ccc(OC(=O)NC(C)(C)C)cc1`, the growth inhibition in assay [1] was 2%; in assay [2] it was 29.4%; in assay [3], 26.4%; in assay [4], -16.8%; in assay [5], 25.3%; in assay [6] it was 0.1%.

Take `CNc1c([N+](=O)[O-])cc2[nH]c(C)nc2c1[N+](=O)[O-]`: the growth inhibition in assay [1] was 22.4%; in assay [2], 19.3%; in assay [3] it was 42.9%; in assay [4], 0.05%; in assay [5], 0.95%; in assay [6], 11.6%.

Consider `Clc1cc2nnn(C3CCCCO3)c2cc1Cl` (stereo unspecified), for which the growth inhibition is 9.75% in assay [1]; -3.05% in assay [2]; -23.4% in assay [3]; -12.3% in assay [4]; -0.9% in assay [5]; 14.4% in assay [6].

Regarding `O=C(/C=C/c1ccc(Cl)c(Cl)c1)c1ccccc1`, the growth inhibition was -7.1% in assay [1]; -52.9% in assay [2]; -7.9% in assay [3]; -16.9% in assay [4]; 35% in assay [5]; -59.4% in assay [6].

On to `CC(=O)Oc1cc2c(cc1OC(C)=O)C(=O)c1cc3c(cc1C2=O)OCO3`, for which the growth inhibition in assay [1] is -31.7%; in assay [2], -10.9%; in assay [3] it was -1.3%; in assay [4] it was -17.2%; in assay [5] it was -6.5%; in assay [6] it was -12%.

With `CC(=O)OC12CC(C)C3(O)C4C=C(C)C(=O)[C@@]4(O)CC(CO)=C[C@H]3C1C2(C)C` (stereo partly specified), the growth inhibition in assay [1] was -4.3%; in assay [2] it was -6.15%; in assay [3], 9.95%; in assay [4], 5.35%; in assay [5] it was 6.8%; in assay [6] it was 2.05%.

As to `CCC1(CN(C)C)CC/C(=C\c2ccc(OC)cc2)C1=O` (stereo unspecified), the growth inhibition in assay [1] is 8.8%; in assay [2], 4.1%; in assay [3], -9.2%; in assay [4], -6.1%; in assay [5] it was -5.8%; in assay [6], 27.3%.

Turning to `O=C1CCN2C(=O)CCN12`, the growth inhibition is 1.1% in assay [1]; -10.2% in assay [2]; 18.7% in assay [3]; 14.8% in assay [4]; 11% in assay [5]; 2.35% in assay [6].

Turning to `CCNc1nc(C)nc2c1cnn2-c1ccc(C)cc1`, the growth inhibition in assay [1] is 6.25%; in assay [2], -3.4%; in assay [3] it was 25.3%; in assay [4], -27.5%; in assay [5], -21.8%; in assay [6], 7.25%.

`CCOC(=C\C=C\C1=[N+](C)c2ccccc2C1(C)C)/C=C/C=C1/N(C)c2ccccc2C1(C)C`: the growth inhibition in assay [1] is 17.6%; in assay [2] it was 87.6% (active); in assay [3], 34.2%; in assay [4] it was 82.5% (active); in assay [5], 81.8% (active); in assay [6] it was 27.6%.

In the case of `COC1=C(C)C(=O)C2=C(C1=O)C1C3CC4=C(C(=O)C(OC)=C(C)C4=O)C(CNC(=O)C(C)O)N3C(C#N)C(C2)N1C` (stereo unspecified), the growth inhibition in assay [1] was 15.9%; in assay [2], 0.85%; in assay [3], 8.9%; in assay [4] it was 32.8%; in assay [5], -3.45%; in assay [6], 41.5%.

Take `COC(CC(=O)O)CC(C)CC(C)(C)C` (stereo unspecified): the growth inhibition in assay [1] was 48.5%; in assay [2], 15.8%; in assay [3] it was 38%; in assay [4] it was 18.9%; in assay [5], 24.9%; in assay [6] it was 40.1%.

`CN(C)NC(=O)Nc1cccc2ccccc12`: the growth inhibition was -25.2% in assay [1]; -22.3% in assay [2]; -6.15% in assay [3]; -22.4% in assay [4]; -26.9% in assay [5]; -20.4% in assay [6].

For `CC/C=C\CCCCC`, the growth inhibition was 0.4% in assay [1]; -13.7% in assay [2]; -12.6% in assay [3]; 0.05% in assay [4]; -10.8% in assay [5]; 4.7% in assay [6].

Consider `O=C(Nc1ccccc1C(F)(F)F)Oc1ccc(Cl)cc1Cc1ccccc1`, for which the growth inhibition in assay [1] is 99.4% (active); in assay [2] it was 99.6% (active); in assay [3] it was 99.7% (active); in assay [4], 99.3% (active); in assay [5], 99.2% (active); in assay [6] it was 99.5% (active).

Take `CNC(=O)CNC(=O)C(Cc1ccc(NC(=O)CCCCC(C)=O)cc1)NC(=O)C(CCC(=O)OCc1ccccc1)NC(=O)OC(C)(C)C` (stereo unspecified): the growth inhibition in assay [1] was -19.6%; in assay [2], -23.6%; in assay [3], -26.1%; in assay [4], 0%; in assay [5] it was -30.1%; in assay [6], -17.1%.

Take `CCCCCCCC(CCCCCCC)C(=O)OCCO`: the growth inhibition in assay [1] was -7.4%; in assay [2], -7.9%; in assay [3], 3.7%; in assay [4] it was -21.8%; in assay [5], -4.95%; in assay [6], -5.6%.

On to `N#CCCOCCNCCSC(=O)c1ccccc1`, for which the growth inhibition in assay [1] was 36.8%; in assay [2], 4.05%; in assay [3], 12.4%; in assay [4], 6.65%; in assay [5], 8.45%; in assay [6] it was 4.25%.

Turning to `Cc1ccc(N=C=S)cc1Cl`, the growth inhibition in assay [1] is 6.75%; in assay [2], 9.65%; in assay [3], 32.4%; in assay [4] it was 6.55%; in assay [5], 15.8%; in assay [6], 27.9%.

As to `CCOC(=O)C(C)NCc1ccccc1` (stereo unspecified), the growth inhibition in assay [1] is 2.15%; in assay [2], 0.1%; in assay [3], -1.4%; in assay [4], -39.6%; in assay [5] it was 0.95%; in assay [6], -3.25%.
